The values that follow come from PubChem BioAssay.

In assay [1] the test system is Plasmodium falciparum Sir2 (PF13_0152, Sir2A). The assay is described as follows: Plasmodium falciparum Sir2A binding compounds – biochemical, small-molecule microarray, 635 nm fluorescence, primary screen (AID 1098).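 Also: score merges spot fluorescence intensity with its signal-to-noise ratio.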 Conditions: fluorescence 635 nm, higher = more signal.
A short description of assay [2]: probe aDKK1 binding to arrayed compounds – biochemical, biotinylated probe, 635/667 nm fluorescence, primary screen (AID 1099).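 Also: score merges 667nm spot fluorescence with signal to noise across triplicate slides.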 Conditions: small-molecule microarray, higher = more signal.
A short description of assay [3]: probe aCHRDL2 binding to arrayed compounds – biochemical, biotinylated probe, 635/667 nm fluorescence, primary screen (AID 1100). Conditions: small-molecule microarray, higher = more signal.
Assay [4] in a line: change in splice reporter luminescence, either direction, cell-based, HEK293, spliceosome inhibition project, primary screen (AID 1101).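 Also: HEK293 cells carrying a splicing-competent luciferase reporter gene; test concentration not given here.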 Conditions: HEK293 splicing luciferase reporter, 24 h, higher = more signal, called active from +8 up or from −8 down. For orientation: A reporter such as luciferase makes a cellular process visible.
In assay [5] the target is Fibroblast growth factor 10 (Homo sapiens) (UniProt O15520). The assay is described as follows: compounds binding fibroblast growth factor 10 – biochemical, small-molecule microarray, 635 nm fluorescence, primary screen (AID 1102). Conditions: FGF10 binding, fluorescence 635 nm, higher = more signal.
Chain of Fibroblast growth factor 10 (Homo sapiens) (O15520 whole entry, looked up): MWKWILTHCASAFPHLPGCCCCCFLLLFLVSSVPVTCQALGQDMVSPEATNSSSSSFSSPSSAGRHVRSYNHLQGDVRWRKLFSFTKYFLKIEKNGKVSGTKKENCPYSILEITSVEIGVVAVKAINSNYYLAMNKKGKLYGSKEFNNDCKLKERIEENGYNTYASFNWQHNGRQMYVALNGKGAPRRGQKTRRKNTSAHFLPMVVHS
Assay [6] deals with glycogen synthase kinase-3 (GSK3A per assay name; protocol says GSK3B). The assay is described as follows: compounds binding glycogen synthase kinase-3 – biochemical, small-molecule microarray, 635 nm fluorescence, GSK3A, primary screen (AID 1103). Also: the record names both GSK3A and GSK3B. Conditions: fluorescence 635 nm, higher = more signal.
In assay [7] the target is Epidermal growth factor receptor (Homo sapiens) (UniProt P00533). The assay is described as follows: compounds binding epidermal growth factor receptor – biochemical, small-molecule microarray, 635 nm fluorescence, primary screen (AID 1104).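 Also: score merges 667 nm emission intensity with spot signal to noise over triplicate slides.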 Conditions: EGFR binding, higher = more signal.
Chain of Epidermal growth factor receptor (Homo sapiens) (P00533 whole entry, looked up): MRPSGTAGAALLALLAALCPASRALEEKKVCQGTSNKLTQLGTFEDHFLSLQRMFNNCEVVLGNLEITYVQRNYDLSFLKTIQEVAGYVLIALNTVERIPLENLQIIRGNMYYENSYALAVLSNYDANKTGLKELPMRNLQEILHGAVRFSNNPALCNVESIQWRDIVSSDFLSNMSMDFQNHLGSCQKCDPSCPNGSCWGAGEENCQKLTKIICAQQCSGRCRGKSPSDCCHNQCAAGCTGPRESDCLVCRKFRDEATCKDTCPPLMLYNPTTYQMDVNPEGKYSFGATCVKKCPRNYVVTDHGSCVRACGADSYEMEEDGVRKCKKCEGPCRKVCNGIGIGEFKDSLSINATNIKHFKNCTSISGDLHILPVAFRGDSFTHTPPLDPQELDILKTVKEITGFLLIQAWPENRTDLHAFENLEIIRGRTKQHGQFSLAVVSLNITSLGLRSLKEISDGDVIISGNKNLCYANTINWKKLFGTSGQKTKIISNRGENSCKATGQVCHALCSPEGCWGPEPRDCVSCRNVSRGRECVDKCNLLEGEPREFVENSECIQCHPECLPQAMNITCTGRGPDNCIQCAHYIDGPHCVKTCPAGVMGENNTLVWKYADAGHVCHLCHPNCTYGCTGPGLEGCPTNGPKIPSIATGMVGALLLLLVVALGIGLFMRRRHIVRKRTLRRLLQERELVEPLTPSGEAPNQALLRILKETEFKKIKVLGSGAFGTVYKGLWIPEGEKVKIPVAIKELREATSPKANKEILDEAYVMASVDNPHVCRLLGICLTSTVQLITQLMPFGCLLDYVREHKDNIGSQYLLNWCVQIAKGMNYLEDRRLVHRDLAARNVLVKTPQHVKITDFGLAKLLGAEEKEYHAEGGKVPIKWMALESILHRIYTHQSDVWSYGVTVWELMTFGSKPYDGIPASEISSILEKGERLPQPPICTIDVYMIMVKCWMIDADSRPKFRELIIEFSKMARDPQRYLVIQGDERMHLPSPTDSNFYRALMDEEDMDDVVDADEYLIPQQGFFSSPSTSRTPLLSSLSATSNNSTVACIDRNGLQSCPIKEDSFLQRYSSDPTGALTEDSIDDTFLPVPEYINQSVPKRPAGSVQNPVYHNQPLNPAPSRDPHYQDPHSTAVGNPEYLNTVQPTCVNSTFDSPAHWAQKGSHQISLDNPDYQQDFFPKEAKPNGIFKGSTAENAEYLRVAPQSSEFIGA
Assay [8] has as its target Follistatin-related protein 3 (Homo sapiens) (UniProt O95633). The assay is described as follows: compounds binding follistatin-related protein 3 – biochemical, small-molecule microarray, 635 nm fluorescence, primary screen (AID 1105).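 Also: score merges emission near 667 nm and signal to noise per printed spot across three slides.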 Conditions: FSTL3 binding, higher = more signal.
The target in assay [9] is Dickkopf-related protein 1 (Homo sapiens) (UniProt O94907). The assay is described as follows: small molecules binding DKK1 protein – biochemical, small-molecule microarray, 635 nm fluorescence scan, primary screen (AID 1106).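 Also: score merges emission near 667 nm with signal to noise over three replicate slides.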 Conditions: higher = more signal.
Chain of Dickkopf-related protein 1 (Homo sapiens) (O94907 whole entry, looked up): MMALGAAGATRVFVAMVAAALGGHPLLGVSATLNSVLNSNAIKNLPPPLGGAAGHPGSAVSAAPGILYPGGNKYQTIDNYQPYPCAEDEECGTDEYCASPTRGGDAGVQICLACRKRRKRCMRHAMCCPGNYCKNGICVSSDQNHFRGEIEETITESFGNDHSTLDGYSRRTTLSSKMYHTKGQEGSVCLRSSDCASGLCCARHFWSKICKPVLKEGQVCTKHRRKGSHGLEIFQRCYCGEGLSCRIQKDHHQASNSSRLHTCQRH
The test system of assay [10] is Inhibin beta A chain (activin A). The assay is described as follows: small molecules binding activin A – biochemical, small-molecule microarray, 635 nm fluorescence scan, primary screen (AID 1107).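 Also: mouse activin A protein probed at 4.33 µg/mL on printed slides; score merges bound-protein fluorescence near 667 nm with spot signal-to-noise.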 Conditions: INHBA, higher = more signal.
The test system of assay [11] is Human papillomavirus type 1a protein E7 (residues 44-93). Description: small molecules binding HPV E7 44-93 – biochemical, small-molecule microarray, residues 44-93, 635 nm fluorescence, primary screen (AID 1108).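 Also: E7 fragment applied at 1 µg/mL in TBST for 1 h at 4 C; score combines spot fluorescence with its signal to noise ratio.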 Conditions: fluorescence 635 nm, higher = more signal.
Assay [12] is described as follows: hepatitis C replication reporter changes, two-sided – Huh7 cells, luciferase reporter, HCV replication inhibitor project, primary screen (AID 1109).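 Also: huh7 hepatoma cells harbouring a luciferase neomycin HCV replicon reporter; luciferase luminescence as measure of HCV replicon replication; test concentration not given here.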 Conditions: Huh7 HCV replicon luciferase reporter, 48 h; higher = more signal.
Assay [13] addresses Left-right determination factor 2 (Homo sapiens) (UniProt O00292). Description: small molecules binding LEFTY2 protein – biochemical, small-molecule microarray, 635 nm fluorescence scan, primary screen (AID 1110). Conditions: higher = more signal.
Assay [14] has as its target Calmodulin-1 (Homo sapiens) (UniProt P0DP23). The assay is described as follows: small molecules binding calmodulin-1 with EGTA – biochemical, small-molecule microarray, Cy5-labelled CALM1, profiling panel (AID 1111).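 Also: labelled calmodulin applied in Tris saline Tween buffer holding calcium plus EGTA and DTT.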 Conditions: Cy5-CALM1 binding fluorescence, higher = more signal.
The target is the same in assay [15]. The assay is described as follows: small molecules binding Ca-loaded calmodulin-1 – biochemical, small-molecule microarray, Cy5-labelled CALM1, plus calcium, artefact control for SMM control-protein annotation, profiling panel (AID 1112).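 Also: score merges spot fluorescence with signal to noise from triplicate slides.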 Conditions: Cy5-CALM1 binding fluorescence, higher = more signal.
Assay [16] is described as follows: probe aWnt5a binding to arrayed compounds – biochemical, biotinylated probe, 635/667 nm fluorescence, primary screen (AID 1113).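 Also: score merges 667 nm fluorescence intensity with signal-to-noise per printed feature.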 Conditions: small-molecule microarray, higher = more signal.
Assay [17] is described as follows: probe aShh binding to arrayed compounds – biochemical, biotinylated probe, 635/667 nm fluorescence, primary screen (AID 1114).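 Also: probe is biotin-labelled aShh protein from a stem cell growth factor screen; measures binding of labelled protein to compounds printed on the slide; score merges feature fluorescence at 667 nm with signal-to-noise.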 Conditions: small-molecule microarray, higher = more signal.
A short description of assay [18]: probe aNog binding to arrayed compounds – biochemical, biotinylated probe, 635/667 nm fluorescence, primary screen (AID 1115).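 Also: probe is biotinylated aNog protein used at 0.15 µg/mL for 1 h at 4 C; z-score combines 667 nm fluorescence of each spot with its signal to noise.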 Conditions: small-molecule microarray, higher = more signal.
The target in assay [19] is Torsin-1A-interacting protein 1 (Homo sapiens) (UniProt Q5JTV8). The assay is described as follows: compound microarray binding of lysate hLAP1 – cell lysate, small-molecule microarray, COS7 lysate, 635/667 nm fluorescence, primary screen (AID 1116). Conditions: 635 nm fluorescence, higher = more signal.
Chain of Torsin-1A-interacting protein 1 (Homo sapiens) (Q5JTV8 whole entry, looked up): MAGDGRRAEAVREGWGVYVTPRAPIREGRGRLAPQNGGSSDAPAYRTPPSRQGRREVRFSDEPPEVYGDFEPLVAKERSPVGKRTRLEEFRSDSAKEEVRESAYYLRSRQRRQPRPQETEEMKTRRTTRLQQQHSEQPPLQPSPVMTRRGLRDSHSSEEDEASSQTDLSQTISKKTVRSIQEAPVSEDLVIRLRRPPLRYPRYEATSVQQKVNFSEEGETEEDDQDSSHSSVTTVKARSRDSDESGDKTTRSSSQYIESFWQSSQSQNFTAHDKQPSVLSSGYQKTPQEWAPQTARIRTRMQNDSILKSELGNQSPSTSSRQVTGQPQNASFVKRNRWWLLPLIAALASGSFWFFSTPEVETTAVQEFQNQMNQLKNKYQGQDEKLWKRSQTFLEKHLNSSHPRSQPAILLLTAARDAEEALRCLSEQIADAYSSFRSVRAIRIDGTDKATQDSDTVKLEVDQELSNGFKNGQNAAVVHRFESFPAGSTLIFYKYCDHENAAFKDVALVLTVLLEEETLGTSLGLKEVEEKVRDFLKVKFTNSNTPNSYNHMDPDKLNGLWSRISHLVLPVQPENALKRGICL
In assay [20] the target is Alpha-bungarotoxin (Bungarus multicinctus) (UniProt P60615). Description: compounds binding labelled alpha-BTX control protein – biochemical, small-molecule microarray, Alexa647 label, 635/667 nm fluorescence, artefact control for SMM control protein annotation, profiling panel (AID 1117). Conditions: alpha-BTX-A647 binding fluorescence, higher = more signal.
Chain of Alpha-bungarotoxin (Bungarus multicinctus) (P60615 whole entry, looked up): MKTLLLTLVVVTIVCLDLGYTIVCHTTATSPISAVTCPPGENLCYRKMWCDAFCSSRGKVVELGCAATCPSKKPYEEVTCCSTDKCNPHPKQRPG

Active and inactive are the calls of the source.

Chain of Follistatin-related protein 3 (Homo sapiens) (O95633 whole entry, looked up): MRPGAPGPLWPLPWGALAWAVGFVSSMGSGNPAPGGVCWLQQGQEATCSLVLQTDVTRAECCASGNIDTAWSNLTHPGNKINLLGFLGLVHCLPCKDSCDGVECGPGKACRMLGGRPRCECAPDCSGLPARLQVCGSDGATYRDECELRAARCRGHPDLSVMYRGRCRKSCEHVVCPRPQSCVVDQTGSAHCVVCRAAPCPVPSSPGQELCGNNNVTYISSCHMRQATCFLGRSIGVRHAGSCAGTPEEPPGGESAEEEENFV
Chain of Left-right determination factor 2 (Homo sapiens) (O00292 whole entry, looked up): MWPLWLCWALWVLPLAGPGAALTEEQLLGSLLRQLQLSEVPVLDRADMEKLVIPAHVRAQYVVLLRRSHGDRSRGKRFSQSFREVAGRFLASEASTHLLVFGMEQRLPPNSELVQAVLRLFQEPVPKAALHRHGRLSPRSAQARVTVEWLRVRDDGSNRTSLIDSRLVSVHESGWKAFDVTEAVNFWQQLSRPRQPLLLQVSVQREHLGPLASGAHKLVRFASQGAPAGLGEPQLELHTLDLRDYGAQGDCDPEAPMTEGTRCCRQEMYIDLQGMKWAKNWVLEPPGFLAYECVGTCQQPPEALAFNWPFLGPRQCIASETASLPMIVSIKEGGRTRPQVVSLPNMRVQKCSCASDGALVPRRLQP

Consider `Cc1ccc(S[C@]2(C(=O)O)CC(=O)N(Cc3ccccc3Cl)[C@@H]2c2ccc(CO)cc2)cc1`, for which the composite z-score in [1] was -0.189; in [2], 0.505; in assay [3] it was 0.938; in assay [5] it was -0.165; in [6] it was -0.851; in [7], -0.84. Also, the composite z-score in assay [8] is -1.1; in assay [9] it was -0.817; in assay [10] it was 0.387; in assay [11], 0.459; in assay [13] it was -1.54; in assay [14], 0.459. Also, the composite z-score is 0.644 in [15]; -0.192 in assay [16]; 0.131 in assay [17]; 0.549 in assay [18]; 0.0695 in assay [19]; 1.57 in assay [20]. The z-score in assay [4] is 1.39 (inactive); in assay [12], -0.828.
Turning to `COCCOC(=O)N1C(=O)[C@@]2(c3cc(C#CC4=CCCCC4)ccc31)[C@H](c1ccccc1OCCO)N1[C@H](c3ccccc3)[C@H](c3ccccc3)OC(=O)[C@H]1[C@@H]2C(=O)N1CCc2cc(OC)c(OC)cc2C1`, the composite z-score was 0.162 in assay [1]; -0.636 in [2]; -0.834 in assay [3]; 0.848 in [5]; 1.18 in [6]; 0.733 in assay [7]. Moreover, the composite z-score in assay [8] is 1.4; in [9] it was 0.356; in assay [10], -0.244; in assay [11] it was 1.33; in assay [13], 0.336; in assay [14], -0.141. Moreover, the composite z-score in assay [15] was -0.383; in assay [16] it was -0.121; in assay [17], -0.176; in [18], -0.008; in [19], 0.336; in [20], 0.761. For the same compound, the z-score in assay [4] is -0.222 (inactive); in assay [12] it was -1.81.
With `CC(C)CN1C(=O)[C@@]2(c3ccc([N+](=O)[O-])cc3)CC(=O)N(CC34CC5CC(CC(C5)C3)C4)[C@@H]2c2ccc(CO)cc21`, the composite z-score in assay [1] is 0.984; in assay [2], 0.185; in assay [3], 0.807; in assay [5], -1.02; in [6] it was -0.853; in assay [7], -1.72. Besides, the composite z-score in assay [8] was -1.09; in assay [9], -1.48; in assay [10], 0.2; in [11], -0.746; in assay [13], -1.36; in assay [14], 0.657. The composite z-score is 0.0047 in [15]; -0.152 in assay [16]; 0.151 in [17]; 0.884 in assay [18]; -1.09 in assay [19]; 0.578 in assay [20]. For the same compound, the results for the z-score in assay [4] and in assay [12] were -0.668 (inactive) and -1.07, respectively.
As for `O=C1O[C@@H](c2ccccc2)[C@@H](c2ccccc2)N2[C@@H](c3ccccc3OCCO)[C@]3(C(=O)Nc4ccc(C#CCCO)cc43)[C@@H](C(=O)Nc3nc4ccccc4s3)[C@H]12`, the composite z-score in [1] turned out to be 0.757; in assay [2] it was 0.74; in [3], 0.862; in assay [5], 0.828; in assay [6] it was 1.28; in assay [7], 0.528. Besides, the composite z-score was 1.35 in [8]; 0.76 in assay [9]; 0.406 in [10]; -0.503 in [11]; 1.02 in assay [13]; 1.7 in assay [14]. Further, the composite z-score was 0.64 in assay [15]; -0.0572 in [16]; -0.289 in assay [17]; -0.523 in assay [18]; 0.326 in assay [19]; 1.82 in [20]. In addition, the z-score in [4] is -0.0337 (inactive); in [12] it was -2.12.
Take `[N-]=[N+]=NCc1ccccc1C[C@]1(C(=O)NCC(O)CO)N=C(c2ccc(OCCCO)cc2)O[C@H]1c1ccccc1CN=[N+]=[N-]` (stereo not given in full): the composite z-score in assay [1] was 0.425; in assay [2] it was 0.384; in assay [3] it was 0.953; in [5], 1.08; in [6], 1.15; in assay [7], -0.154. Also, the composite z-score was -0.392 in assay [8]; -0.749 in assay [9]; 0.387 in [10]; 1.47 in assay [11]; -0.353 in [13]; 1.42 in assay [14]. The composite z-score came out at 0.786 in assay [15]; 0.115 in assay [16]; 0.541 in assay [17]; 0.721 in assay [18]; 2.41 in assay [19]; 1.21 in [20]. For the same compound, the z-score is -0.47 (inactive) in assay [4] and -2.88 in assay [12].
